Laboratory results from PubChem BioAssay (Tox21).
Several values for one entry are separate records, joined by “and”; a condition that tells them apart may be missing. Equal entries are not always repeated. Results filed as inconclusive are left out. Where a call stands in place of a potency, no number is given. Activity calls are given as the source filed them. The call rests on the fitted dose curve; in most records, active means well fitted inhibition curve with a large enough effect in the repeat runs; inconclusive means weak or mixed curves; inactive means no such curve, though single readings can be large or run the other way.

Target: Cytochrome P450 1A2 (Homo sapiens) (UniProt P05177)
Sequence (P05177 whole entry, looked up): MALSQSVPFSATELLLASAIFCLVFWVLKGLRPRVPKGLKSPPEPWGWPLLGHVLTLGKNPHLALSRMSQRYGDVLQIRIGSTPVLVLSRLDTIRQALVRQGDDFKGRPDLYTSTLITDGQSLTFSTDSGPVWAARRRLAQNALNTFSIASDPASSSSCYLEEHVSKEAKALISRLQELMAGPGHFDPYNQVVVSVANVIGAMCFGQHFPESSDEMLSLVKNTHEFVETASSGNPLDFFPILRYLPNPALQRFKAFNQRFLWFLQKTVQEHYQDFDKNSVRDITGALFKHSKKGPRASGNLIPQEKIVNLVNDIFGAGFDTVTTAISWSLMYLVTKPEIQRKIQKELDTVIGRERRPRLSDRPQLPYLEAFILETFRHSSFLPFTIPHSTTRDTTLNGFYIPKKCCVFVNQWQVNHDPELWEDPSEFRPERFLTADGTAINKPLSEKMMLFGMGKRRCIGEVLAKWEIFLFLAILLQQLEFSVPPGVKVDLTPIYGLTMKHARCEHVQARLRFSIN
Assay: Cytochrome P450 Family 1 Subfamily A Member 2 (CYP1A2) small molecule antagonists: luciferase reporter qHTS assay (AID 1671199); further: nearly all actives have a fitted effect of over 50% in size
Conditions: P450-Glo CYP1A2 enzyme, luciferin luminescence, 1 h; series mostly up to 115 µM
From the text: National Center for Advancing Translational Sciences [NCATS]
U.S. Environmental Protection Agency [EPA]
National Institutes of Environmental Health Sciences [NIEHS]
National Toxicology Program [NTP]
U.S. Food and Drug Administration [FDA]
Cytochrome P450 (CYP) enzymes are membrane-bound hemeproteins that play a key role in metabolism of drugs and xenobiotics. Evaluation of the effect of chemicals on CYP isozymes is useful to minimize the adverse drug reactions and toxicities in drug development process. Tox21 chemicals were tested for their effect on CYP enzyme activities by using P450-Glo (TM) screening systems (Promega Corporation, Madison, WI). These systems provide a luminescent method containing proluciferin substrates and are converted to luciferin products by CYP isozymes. The luciferin products formed are detected with a luciferin detection reagent, and the amount of light produced is proportional to CYP activity. P450-Glo (TM) CYP1A2 screening system (Catalog. No. V9770) was used to detect the compounds that interfere in CYP1A2 activity. The positive control compound used for CYP1A2 assay is furafylline (Sigma-Aldrich, St. Louis, MO).
Tox21 Assay Protocol Summary:
Two ul of enzyme-substrate mix was dispensed into medium binding white/solid 1536-well plates (Greiner Bio-One North America Inc., Monroe, NC) using a BioRaptr Flying Reagent Dispenser (FRD, Beckman Coulter, Brea, CA). Compounds dissolved in DMSO and positive control (furafyllline) were transferred to the assay plates at 23 nl using a Pintool station (Wako, San Diego, CA). The assay plates were incubated at room temperature for 10 min. Then 2 ul of NADPH regeneration solution was added to each well of the assay plates using an FRD and incubated at room temperature for 1 h. The reaction was stopped by adding 4 ul of detection reagent using an FRD and after 20 min incubation at room temperature the luminescence signal was measured using a ViewLux plate reader (Perkin Elmer, Shelton, CT). Data were expressed as relative luminescence units.
Potency means the concentration at half of the fitted maximal effect.

SMILES	Potency	activity change, negative = inhibition
O=S(=O)(O)c1ccc(N=Nc2c(O)ccc3ccccc23)cc1	31.7 µM (active)	
C=C(C)C(=O)OCCCCCCCCCC	inactive	
O=[N+]([O-])c1cccc(C(F)(F)F)c1	inactive	
Nc1nc(N)nc(-c2cc(Cl)ccc2Cl)n1	17.4 µM (active)	
Cc1cc(=O)oc2cc(O)cc(O)c12	25.3 µM (active)	
Nc1ccc(NCCO)c([N+](=O)[O-])c1	31.7 µM (active)	
O[C@@H]([C@H](O)[C@H](O)CBr)[C@H](O)CBr	70.9 µM (active)	
C=Cc1cccc(C)c1	inactive	
CC(=O)[C@H]1CC[C@H]2[C@@H]3CCC4=CC(=O)CC[C@]4(C)[C@H]3CC[C@]12C	31.7 µM (active)	
CNc1ccc([N+](=O)[O-])cc1	35.7 µM (active)	
CCn1c2ccccc2c2cc([N+](=O)[O-])ccc21	1.12 µM (active)	
CCCC[P+](C)(CCCC)CCCC	inactive	
O=S(=O)(O)c1ccc(Nc2nc(Nc3ccc(/C=C/c4ccc(Nc5nc(Nc6ccc(S(=O)(=O)O)cc6)nc(N(CCO)CCO)n5)cc4S(=O)(=O)O)c(S(=O)(=O)O)c3)nc(N(CCO)CCO)n2)cc1	inactive	
C#C[C@]1(O)CC[C@H]2[C@@H]3[C@H](C)CC4=C(CCC(=O)C4)[C@H]3CC[C@@]21C	24.5 µM (active)	
Cc1cccc(C)c1NC(=O)c1ccc(N)cc1	inactive	
CCN1C(=O)c2ccccc2C1Nc1ccc(OCCN2CCCCC2)cc1 (stereo not given)	inactive	
CCCCCCCCCCCCOC(=O)c1ccc(O)cc1	12.7 µM (active)	
COc1cc2nc(N3CCN(C(=O)c4ccco4)CC3)nc(N)c2cc1OC		1.24% [at 23.6 µM] (inactive)
CCC(CC)C(C)CCOC(C)=O (stereo not given)	inactive	
CC(=O)OCC=C(C)C	inactive	

SMILES	Potency	activity change, negative = inhibition
COc1cc(S(=O)(=O)O)c(C)cc1N=Nc1c(O)ccc2cc(S(=O)(=O)O)ccc12	35.6 µM (active)	
CCCCCC/C=C\CCCCCCCC(=O)O	inactive	
CN1CCN(Cc2cc(-c3ccc4[nH]c(=O)oc4c3)co2)[C@@H](c2ccc(F)cc2)C1	inactive	
OC12N=C(c3ccccc3)SC1Cc1cc(Cl)ccc12 (stereo not given)	1.78 µM (active)	
C#Cc1ccc(-c2ccccc2F)cc1	0.911 µM (active)	
Cc1c2ccccc2c(C)c2c1ccc1ccccc12	626 nM (active) and 1.78 µM (active)	
O=C(O)Cc1ccccc1Nc1c(Cl)cccc1Cl	inactive	
NC(=S)NC(N)=S	35.6 µM (active)	
COC(=O)c1ccccc1OC	25.2 µM (active)	
CCc1cccc(CC)c1NC(=O)CN(CC(=O)O)CC(=O)O	inactive	
Cc1cccc(C(=O)O)c1O	inactive	
CC(N=C(NC#N)Nc1ccncc1)C(C)(C)C (stereo not given)	inactive	
CCOC(=O)NNc1ccc(N(CC)CC(C)O)nn1 (stereo not given)	inactive	
Cc1c(F)c(N2CCNC(C)C2)cc2c1c(=O)c(C(=O)O)cn2C1CC1 (stereo not given)	inactive	
O=c1[nH]c(=O)n([C@H]2C[C@H](O)[C@@H](CO)O2)cc1F	inactive	
CC(C)(C)c1ccc(C(O)CCCN2CCC(C(O)(c3ccccc3)c3ccccc3)CC2)cc1 (stereo not given)	inactive	
O=C1c2ccccc2C(=O)N1SC1CCCCC1	35.5 µM (active) and 35.6 µM (active)	
Cc1ccc(-c2ccccc2)cc1	inactive	
CC/C=C\CCCCCO	inactive	
OCC(F)(F)F	inactive	
